Assay results from ChEMBL document CHEMBL1157539, “Thousands of chemical starting points for antimalarial lead identification” (Nature, 2010).

Experiments:
Assay type in all cases: functional
[1] = system: Plasmodium falciparum; assay: GSK_TCMDC: Inhibition of Plasmodium falciparum 3D7 in whole red blood cells, using parasite LDH activity as an index of growth. Test compounds present at 2uM
[2] = system: Plasmodium falciparum; assay: GSK_TCMDC: Inhibition of Plasmodium falciparum Dd2 in whole red blood cells, using parasite LDH activity as an index of growth. Test compounds present at 2uM
[3] = system: HepG2; assay: GSK_TCMDC: Percent inhibition of human HepG2 cell line. Test compounds present at 10uM.

| SMILES | Inhibition [1] [%] | Inhibition [2] [%] | Inhibition [3] [%] |
| --- | --- | --- | --- |
| COc1ccc2ncc(Cl)c([C@H](O)CN3CCC(NCc4cc5c(cn4)OCCO5)CC3)c2c1.Cl | 100 | 100 | 10 |
| Brc1ccc(C=NNc2nc3ccccc3[nH]2)cc1 | 100 | 90 | 0 |
| CCOc1cc(C(=O)Nc2ccc3nc(N(CC)CC)cc(C)c3c2)cc(OCC)c1OCC | 98 | 9 | 16 |
| CC(=O)N1CCC(C(=O)Nc2ccc(-c3cccc(-c4nc5cccc(C)c5[nH]4)c3)cc2)CC1 | 84 | 27 | 85 |
| Clc1ccc(OCc2ccccc2)c(-c2nc(-c3nc4ncc(Br)cc4[nH]3)cs2)c1 | 100 | 77 | 0 |
| CCCc1ccc(NC(=O)c2cccc(CN3CCCN(Cc4cccc(C#N)c4)CC3)c2)cc1.O=C(O)C(F)(F)F | 85 | 0 | 20 |
| CCN(CC)CCN(Cc1ccc(-c2ccc(C(F)(F)F)cc2)cc1)C(=O)Cn1c(CCC2CCCCC2)nc(=O)c2ccccc21.O=C(O)C(O)C(O)C(=O)O | 87 | 25 | 32 |
| Cc1cccc2nc(-c3cccc(-c4ccc(C(=O)NCc5nccn5C)cc4)c3)[nH]c12 | 100 | 9 | 18 |
| CCC1N=C(N)N=C(N)N1OCc1cccc2ccccc12 (stereo not given) | 93 | 1 | 66 |
| Cc1[nH]c(C)c(-c2ccc(-c3cc(C(F)(F)F)cc(C(F)(F)F)c3)nc2)c(=O)c1Br | 98 | 96 | 18 |
